Assay results taken from PubChem BioAssay AID588342 (National Center for Advancing Translational Sciences (NCATS), 2011).
About 25,000 (6.9%) of roughly 360,000 compounds were called active. Where a call stands in place of a potency, no number is given. Not shown: some 9% with an inconclusive outcome. Calls come from the whole dose curve; as a rule, active = well fitted inhibition curve with a large enough effect; inconclusive = small, poorly fitted or top-dose-only effect; inactive = flat fitted curve, though single readings scatter. Only a selection was taken, and actives are over-represented in it overall.

These molecules were tested against Luciferin 4-monooxygenase (Photinus pyralis) (UniProt P08659) (assay: qHTS profiling assay for firefly luciferase inhibitor/activator using purifed enzyme and Km concentrations of substrates (counterscreen for miR-21 project)). Conditions: purified FLuc, luminescence inhibition; series mostly up to 57.5 µM.
Sequence of Luciferin 4-monooxygenase (Photinus pyralis) (P08659 whole entry, looked up): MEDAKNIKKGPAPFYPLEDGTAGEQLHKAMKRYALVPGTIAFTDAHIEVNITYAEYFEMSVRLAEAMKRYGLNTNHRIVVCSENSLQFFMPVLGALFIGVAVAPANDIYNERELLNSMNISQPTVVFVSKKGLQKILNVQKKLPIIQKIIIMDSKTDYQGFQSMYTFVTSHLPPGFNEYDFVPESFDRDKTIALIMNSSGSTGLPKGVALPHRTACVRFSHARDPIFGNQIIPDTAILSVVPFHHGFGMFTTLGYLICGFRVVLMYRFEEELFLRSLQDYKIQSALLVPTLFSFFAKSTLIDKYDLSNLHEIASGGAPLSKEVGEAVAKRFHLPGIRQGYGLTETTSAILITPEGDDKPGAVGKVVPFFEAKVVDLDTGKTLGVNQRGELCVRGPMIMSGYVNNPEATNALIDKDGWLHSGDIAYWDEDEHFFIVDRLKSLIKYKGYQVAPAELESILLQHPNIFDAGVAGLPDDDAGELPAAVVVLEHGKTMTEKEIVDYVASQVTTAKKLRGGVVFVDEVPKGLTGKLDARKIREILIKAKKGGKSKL
Procedure, shortened: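 Purified P. pyralis luciferase, 10 nM final, with Km-level 10 uM D-luciferin and 10 uM ATP in 50 mM Tris acetate pH 7.5, 10 mM Mg acetate, 0.01% Tween-20, 0.05% BSA; 6-point qHTS titration about 60 µM downward; luminescence read.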
Note: nearly all actives have a fitted effect of over 55% in size.
Potency is the fitted concentration of half-maximal effect.

SMILES	Potency
CC1(C)NC(=O)N(CC(=O)N2CCN(S(=O)(=O)c3ccccc3F)CC2)C1=O	inactive
Cc1cc(C)c(-c2n[nH]c3c2C(c2ccccc2F)N(CCO)C3=O)c(O)c1 (configuration not stated)	inactive
O=C(O)c1ccc(/C=C2\SC(=S)N(NC(=O)c3ccc(Br)cc3)C2=O)cc1	inactive
COC(=O)c1cc(=O)n(-c2c(Cl)cc(C(F)(F)F)cc2Cl)[nH]1	inactive
CCOc1ccccc1NC(=O)Cn1c(=O)n(-c2cccc(C)c2)c(=O)c2c1c1cc(OC)ccc1n2C	inactive
COc1ccc(C(=O)Nc2nncs2)c(OC)c1	8.49 µM (active)
CC(C)c1ccc(NC(=S)NC2CC3C=CC2C3)cc1 (configuration not stated)	10.7 µM (active)
CCOC(=O)c1sc(N)c(C#N)c1COC(=O)C1=COCCO1	inactive
Cc1ccc(N2CC(C(=O)Nc3cc(Cl)ccc3-n3cncn3)CC2=O)cc1 (configuration not stated)	inactive
CCCCCCCCC(=O)NCCOc1ccccc1	inactive
CCCCC(=O)OC1=CN(Cc2ccccc2)S(=O)(=O)c2ccccc21	inactive
CSc1nnc(-c2ccc(C(F)(F)F)cn2)o1	inactive
COc1ccc(-c2nn(-c3ccccc3)cc2/C=C2/SC(=S)N(CCCC(=O)O)C2=O)c(C)c1	inactive
Cc1cc(Nc2ccccc2)n(C(=O)c2ccc(N)cc2)n1	9.53 µM (active)
O=C(COC(=O)c1ccccc1SCC(=O)NC1CCCCC1)NC1CCCCC1	inactive
O=c1c2ccccc2ccc2ccc(P(=O)(O)O)cc12	inactive
Cc1[nH]c2ccccc2c1/C=N\NC(=O)Cn1nnc(-c2ccccc2)n1	inactive
O=C(OCc1ccc([N+](=O)[O-])cc1)c1ccccn1	inactive
Cc1cc(Br)ccc1NC(=O)Cn1cnc2sc(C)c(S(=O)(=O)N3CCN(C)CC3)c2c1=O	inactive
COc1ccc(-c2onc(C)c2C)cc1S(=O)(=O)NCC1CCN(Cc2cccc(F)c2)CC1	inactive
CCOCCCNC(=O)c1ccc(CS(=O)(=O)c2cccc(C(F)(F)F)c2)o1	inactive
CCCC(=O)Nc1ccc(NC(=O)c2sc3ccccc3c2Cl)cc1	inactive
COC(=O)c1cc(NC(=O)c2sc3ccccc3c2Cl)cc(C(=O)OC)c1	inactive
NS(=O)(=O)c1ccc(NC(=O)C(=O)Nc2ccc3nc4n(c(=O)c3c2)CCCCC4)cc1	inactive
COC(=O)c1sc(-c2ccc(C(C)(C)C)cc2)cc1NC(=O)/C=C/C(=O)O	1.51 µM (active)
Cc1ccc(NC(=O)CCCNC(=O)c2ccc(Cl)cc2)cc1S(=O)(=O)N1CCOCC1	inactive

SMILES	Potency
CN1CCN(c2ccc(NC(=O)c3cc(Cl)c4c(c3)OCCO4)cc2)CC1	10.7 µM (active)
CNc1nc(Nc2ccc(C)c(Cl)c2)nc(N)c1[N+](=O)[O-]	4.78 µM (active)
COc1cccc(CNCCSc2nnnn2C)c1OCc1ccccc1Cl	inactive
Cc1ccc(C)c(Cn2c(C)c(CNCc3ccc(F)cc3)c(C(=O)O)c2C)c1	inactive
CCNC(=O)CCc1nc(-c2ccc(C(C)(C)C)cc2)no1	4.78 µM (active)
Cc1cccc(Cn2c(=O)n(CCC(=O)NCCc3ccc(Cl)cc3)c(=O)c3sccc32)c1	inactive
Cc1nn(-c2ccccc2)c(C)c1NC(=O)CCl	inactive
O=C(CCSCc1ccccc1F)N1CCN(c2ccc(Cl)cc2)CC1	inactive
O=C(c1cc(COc2ccc(F)cc2F)on1)N1CCOCC1	16.9 µM (active)
COc1cc(C(=O)Nc2ccc(-n3c(C)nc4ccccc4c3=O)cc2)cc(OC)c1OC	inactive
CC(OC(=O)c1ccccc1N1C(=O)C2C3CCC(C3)C2C1=O)C(=O)c1ccccc1 (configuration not stated)	inactive
O=C(COc1ncnc2c(Cl)cc(Cl)cc12)N1CCN(S(=O)(=O)c2ccccc2)CC1	inactive
Cn1c(CNC(=O)C(C)(C)C)nc2ccccc21	inactive
CCOc1ccccc1NC(=O)C1CCCN(S(=O)(=O)c2cn(C)cn2)C1 (configuration not stated)	inactive
Cc1ccc2oc(=O)c3cnn(CC(=O)N4CCN(c5cccc(Cl)c5)CC4)c3c2c1	inactive
CCOC(=O)C1CCN(C(=O)CSc2c3c(nc4ccc(Cl)cc24)CCCC3)CC1	inactive
Cc1ccc(C)c2c1cc(C)c1nnc(SCC(=O)Nc3cccc(C(=O)O)c3)n12	inactive
CCN(CC)c1ccc(/C=N/NC(=O)CNC(=O)c2cccs2)cc1	23.9 µM (active)
O=C(Nc1ccc2sc3ccccc3c(=O)c2c1)c1ccccc1Cl	2.13 µM (active)
CCC(=O)Nc1ccc(C)cc1-c1nc2ccccc2n(Cc2ccccc2)c1=O	inactive
Cc1ccc(CNC(=O)Cc2cn(C)c3ccccc23)cc1	15.1 µM (active)
CCCn1c2ccccc2c2cnn(CC(=O)N3CCCC(C(=O)OCC)C3)c(=O)c21 (configuration not stated)	inactive
O=C(Nc1nc2cc3c(cc2s1)OCCO3)c1cccc(S(=O)(=O)N2CCOCC2)c1	7.57 µM (active)
COc1ccc(/C=N/N=C2/C(=O)Nc3ccccc32)cc1O	19 µM (active)
COc1ccc(CCC(=O)NCc2ccc3c(c2)CCN3C(=O)c2ccc(F)cc2)cc1	inactive
Cn1c(CNc2nc(-c3ccccc3)cs2)nnc1SCC(=O)c1ccccc1	inactive
